The panel holds about 83,000 compounds, 20% with a hit somewhere; the sample as a whole holds those more often.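 Percent growth is the endpoint: 0 to 100 indicates growth inhibition (40 means 60% inhibition), 0 means no net growth, and negative values indicate cell death.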 Values without a mark were called inactive. The source made the active and inactive calls. Rule for the calls: active = growth percent below 10; inactive = the rest.

Holding throughout (assay): NCI-60 one-dose screen, 48 h (100 = growth as untreated, 0 = no growth, -100 = all killed)
Common to all, as to conditions: 10 µM unless noted

For assay [1], the system named is HCT-15 colon.
Assay [2] concerns HT29 colon.
The test system of assay [3] is SNB-75 CNS.
Assay [4] has as its system SNB-19 CNS.
Assay [5] concerns U251 CNS.
Assay [6] concerns PC-3 prostate.
Assay [7] deals with SK-MEL-5 melanoma.
Assay [8] relates to UACC-62 melanoma.
Assay [9] relates to LOX IMVI melanoma.
The test system of assay [10] is SK-MEL-28 melanoma.
Assay [11] deals with SK-MEL-2 melanoma.
In assay [12] the test system is EKVX NSCLC.
Assay [13] concerns SN12C renal.
Assay [14] concerns UO-31 renal.
Assay [15] deals with TK-10 renal.
For assay [16], the system named is ACHN renal.
The test system of assay [17] is CAKI-1 renal.
Assay [18] concerns CCRF-CEM leukemia.
Assay [19] has as its system MOLT-4 leukemia.

Turning to `O=C(CCN1CCCC1)Nc1ccc2c(NCc3ccc(F)cc3)c3ccccc3nc2c1`, the growth in assay [1] is 14.3%; in assay [2], 0.774% (active); in assay [3] it was -11% (active); in assay [4] it was 4.86% (active); in assay [5], -39.3% (active); in assay [6], -17% (active). The growth in assay [7] is 30.5%; in [8], 1.75% (active); in assay [9], -74% (active); in [10], 30.5%; in [11], -5.55% (active); in assay [12], 14.6%. Also, the growth was -2.56% (active) in assay [13]; 1.44% (active) in assay [14]; -3.79% (active) in assay [15]; 5.75% (active) in assay [16]; 3.81% (active) in [17]; -15.2% (active) in assay [18]. For the same compound, in assay [19], the growth is -19.8% (active).
For the compound `CCC(=O)c1ccc(O)c(OC)c1`, the growth in assay [1] is 111%; in assay [2] it was 103%; in [3] it was 100%; in [4] it was 95.9%; in [5], 93.9%; in assay [6], 92.4%. Moreover, the growth was 98.6% in [7]; 95.5% in [8]; 102% in assay [9]; 97.8% in assay [10]; 103% in assay [11]; 114% in [12]. Besides, the growth is 94.9% in [13]; 101% in assay [14]; 99.2% in [15]; 103% in assay [16]; 100% in assay [17]; 91% in assay [18]. Besides, the growth in [19] is 101%.
Turning to `COc1ccc(C(=O)c2cc(C)c(OC)c(C)c2)c(OC)c1N(C(=O)C(Cl)Cl)C(=O)C(Cl)Cl`, the growth in [1] was 7.03% (active); in assay [2] it was 1.22% (active); in [3] it was 56.4%; in assay [4] it was 26.4%; in assay [5] it was 19.2%; in assay [6] it was 18.1%. The growth in [7] was 0.812% (active); in assay [8], 38.8%; in [9], 20.3%; in [10], 49.8%; in assay [11], 27.2%; in assay [12], 56.9%. The growth in [13] is 35.5%; in [14] it was 37.8%; in [15], 43.8%; in assay [16], 22.2%; in assay [17], 43.2%; in assay [18] it was 10.7%. For the same compound, the growth in assay [19] is 22.6%.
Consider `O=C1c2ccccc2-c2c1c1c(NCCCO)nc3ccccc3c1n2Cc1ccccc1`, for which the growth in [1] was 66%; in assay [2] it was 5.61% (active); in assay [3] it was -1.82% (active); in [4] it was 16.7%; in assay [5], 7.89% (active); in [6] it was 33.8%. Also, the growth is -82.6% (active) in assay [7]; 17.5% in assay [8]; 2.25% (active) in assay [9]; -3.55% (active) in assay [10]; 48.5% in assay [11]; 17.8% in assay [12]. Besides, the growth in assay [13] is 18.6%; in assay [14], -40.9% (active); in [15] it was -20.2% (active); in [16] it was 50.1%; in assay [17] it was 33.9%; in [18], 36%. The growth in assay [19] was 16.9%.
As for `Cc1cc2nc(-c3ccccc3)c(-c3ccccc3)nc2cc1C`, the growth in assay [1] was 98.1%; in assay [2], 116%; in [3] it was 114%; in [4], 104%; in assay [5] it was 105%; in assay [6], 106%. The growth in assay [7] is 92.4%; in assay [8] it was 85.5%; in assay [9] it was 100%; in assay [10], 105%; in [11] it was 107%; in [12], 89.2%. The growth was 92.8% in assay [13]; 113% in assay [14]; 125% in [15]; 114% in assay [16]; 98.7% in assay [17]; 99.4% in assay [18]. Besides, the growth in assay [19] is 89%.
Regarding `Cc1cn(-c2cc(C(=O)Nc3cccc(C#Cc4cccc5[nH]nc(N)c45)c3)cc(C(F)(F)F)c2)cn1`, the growth in assay [1] is 57.4%; in assay [2] it was 18.5%; in assay [3], 65.8%; in assay [4] it was 76.2%; in assay [5], 54.9%; in [6] it was 75.3%. Moreover, the growth in assay [7] is 24.2%; in assay [8], 12.2%; in assay [9], 11%; in assay [10] it was 15.8%; in [11], 5.21% (active); in assay [12], 68%. Besides, the growth is 62.3% in assay [13]; 30.2% in assay [14]; 58.5% in assay [15]; 30.3% in [16]; 79.6% in [17]; 47.4% in assay [18]. The growth in assay [19] is 36.5%.
Consider `Nc1nc(SN=Nc2ccc(S(N)(=O)=O)cc2)c2[nH]cnc2n1`, for which the growth in [1] was 12.6%; in [2], 9.84% (active); in assay [3], 5.46% (active); in [4], 103%; in assay [5], 42.7%; in assay [6] it was 23.8%. Besides, the growth in assay [7] is 46.7%; in assay [8], 0.536% (active); in assay [9] it was -9.46% (active); in assay [10] it was 15.6%; in assay [11], -3.49% (active); in assay [12] it was 28.6%. For the same compound, the growth is 24.2% in [13]; 22.5% in [14]; -9.94% (active) in assay [15]; 15.9% in assay [16]; 1.85% (active) in assay [17]; -2.18% (active) in [18]. In assay [19], the growth is -1.6% (active).
For `Cc1cc2cc3cc(C)c(N)cc3[n+](C)c2cc1N`, the growth in assay [1] is 31.8%; in assay [2], -16.8% (active); in assay [3] it was 38.3%; in assay [4], 11.6%; in [5] it was 6% (active); in assay [6], 8.84% (active). In addition, the growth in assay [7] is 18.4%; in assay [8], 33%; in assay [9], -4.56% (active); in assay [10], 21.7%; in assay [11] it was -21.9% (active); in assay [12] it was 14.3%. Besides, the growth is 8.73% (active) in [13]; 14% in [14]; 16.2% in assay [15]; 28.5% in [16]; 52.7% in assay [17]; 18.8% in assay [18]. For the same compound, the growth in assay [19] was 5.32% (active).

Values taken from PubChem BioAssay (NCI).
